Experimental findings from PubChem BioAssay (NCATS) are described below.

Assay [1] can be described thus: Quantitative highthroughput screen to assess conditional lethalithy of P12 Ichikawa cells grown in Human Plasma-Like Medium with dialyzed fetal bovine serum (HPLM+ds) (AID 1963879). Further: series mostly up to about 46 µM; nearly all actives have a fitted effect of over 35% in size. Conditions: Potency: viability. The method, boiled down:
(§1)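 Each medium arm—HPLM with 10% dialyzed FBS, or RPMI1640 with 5 mM glucose and 10% untreated or dialyzed FBS—was screened against an 11-point, 3-fold compound titration for 48 h at 37 °C, with CellTiter-Glo luminescence as endpoint.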

Assay [2] in a line: Quantitative highthroughput screen to assess conditional lethalithy of SEM cells grown in Human Plasma-Like Medium with dialyzed fetal bovine serum (HPLM+ds) (AID 1963882). Further: potency means the concentration at half of the fitted maximal effect; nearly all actives have a fitted effect of over 35% in size. The method, boiled down:
as §1

Assay [3] is described as follows: Quantitative highthroughput screen to assess conditional lethalithy of SEM cells grown in RPMI1640 with unreated serum (RPMI+s) (AID 1963883). Further: potency means the concentration at half of the fitted maximal effect; nearly all actives have a fitted effect of over 35% in size. The method, boiled down: as §1
A short description of assay [4]: Quantitative highthroughput screen to assess conditional lethalithy of SEM cells grown in RPMI1640 with dialyzed fetal bovine serum (RPMI+ds) (AID 1963884). Further: potency means the concentration at half of the fitted maximal effect; nearly all actives have a fitted effect of over 35% in size. The essentials:
as §1

The nature of assay [5]: Cellular viability qHTS for adrenocortical cancer (ACC) cell line NCI-H295R (AID 1963990). Further: nearly all actives have a fitted effect of over 60% in size. Further: potency means the concentration at half of the fitted maximal effect. The method, boiled down: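 CellTiter-Glo ATP luminescence, read 48 h after compound addition, measured viability of NCI-H295R adrenocortical cells grown serum-free with ITS. Final concentrations spanned up to 46 uM. Data normalized to DMSO and doxorubicin, fitted for IC50 and maximal response.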

Assay [6] in a line: Cellular viability qHTS for adrenocortical cancer (ACC) cell line SW-13 (AID 1963989). Further: nearly all actives have a fitted effect of over 65% in size. Further: potency means the concentration at half of the fitted maximal effect.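 On activity (max response): cells grown in serum-free medium with ITS supplement; on the % scale 0 is the no-effect control and ±100 the full control effect.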 As to conditions: SW-13 ACC cells viability, CellTiter-Glo, 48 h; activity (max response): active compounds read low. The essentials: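 Viability was read as CellTiter-Glo luminescence after 48 h compound treatment (up to 46 uM final) of SW-13 cells grown serum-free; titration curves were fit with a four-parameter logistic model to give IC50 and efficacy.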

Several values for one entry are separate records, joined by “and”; a condition that tells them apart may be missing. Equal values may be shown once. Results filed as inconclusive are left out. Unmarked numbers belong to inactive results. Activity calls are given as the source filed them. The call rests on the fitted dose curve; in most records, active means well fitted curve in the direction sought with a large enough effect; inconclusive means small, poorly fitted or top-dose-only effect, or another doubt; inactive means no such curve, though single readings can be large; an effect the other way counts as inactive or inconclusive.

For the compound `Cc1cc(N2CCOCC2)cc2[nH]c(-c3c(NC[C@@H](O)c4cccc(Cl)c4)cc[nH]c3=O)nc12`, in assay [1], the Potency result was “inactive”. Also, the Potency is 1.48 µM (active) in assay [2], 1.66 µM (active) in assay [3], 1.87 µM (active) in assay [4] and 5.01 µM (active) in assay [5].

Regarding `CC(C)OC(=O)c1cc2c(OCC(O)CNC(C)(C)C)cccc2[nH]1` (stereo unspecified), in assay [6], the activity (max response) is -10.4%.

In the case of `COc1ccc2[nH]c(S(=O)Cc3ncc(C)c(OC)c3C)nc2n1` (stereo unspecified), the activity (max response) in assay [6] was 4.99% and -14.4%.

As to `C[C@@H]1O[C@@H](O[C@@H]2\C=C/C=C\C=C/C=C\C[C@H](C)OC(=O)/C=C\[C@H]3O[C@@H]3C[C@H](O)C[C@]3(O)C[C@@H](O)[C@@H](C(=O)O)[C@H](C2)O3)[C@H](O)[C@H](N)[C@@H]1O`, in assay [6], the activity (max response) was 8.59%.

`COc1cc2c(NC3CCN(C4CCCCC4)CC3)nc(N3CCCN(C(C)C)CC3)nc2cc1OCCCN1CCCCC1`: in assay [6], the Potency is 3.16 µM (active).

In the case of `Cc1cc(O)c2c(O)c3c(O)cccc3cc2c1`, the activity (max response) in assay [6] is -2.49%.

As to `CN(C)[C@@H]1C(=O)C(C(N)=O)=C(O)[C@@]2(O)C(=O)C3=C(O)c4c(O)ccc(Cl)c4[C@@H](O)[C@H]3C[C@@H]12`, the activity (max response) in assay [6] was -3.2%.

As to `CCC[C@H](NC(=O)[C@@H]1[C@H]2CCC[C@H]2CN1C(=O)[C@@H](NC(=O)[C@@H](NC(=O)c1cnccn1)C1CCCCC1)C(C)(C)C)C(=O)C(=O)NC1CC1`, in assay [6], the activity (max response) was -27.4%.

`CCCCCCCCCCCCCCCCCCNC(=O)OC1CCN(C(=O)OC[C@H](COC(=O)N(Cc2cccc[n+]2CC)C(=O)c2ccccc2OC)OC)CC1`: in assay [6], the Potency was 7.31 µM (active).

As for `COc1cc2c3c(n(CCCn4ccnc4)c(=O)c2cc1OC)-c1cc2c(cc1C3=O)OCO2`, the Potency in assay [6] was 0.0316 µM (active).

In the case of `CONC(=O)Nc1ccc(-c2sc3c(c2CN(C)C)c(=O)n(-c2ccc(OC)nn2)c(=O)n3Cc2c(F)cccc2F)cc1`, the activity (max response) in assay [6] was -5.64%.

Turning to `CCCC(C(=O)OCCN(CC)CC)(c1ccccc1)c1ccccc1`, the Potency in assay [6] is 20.6 µM (active).

Consider `CCCCCC=CCC=CCCCCCCCC(=O)OCC`, for which the activity (max response) in assay [6] was -4.47%.

`CCCNC(=O)c1cn2ncnc(Nc3cc(C(=O)NC4CC4)ccc3C)c2c1C`: the activity (max response) in assay [6] is 7.33%.

For `O=c1c(-c2ccc(O)cc2)coc2cc(O[C@@H]3O[C@H](CO)[C@@H](O)[C@H](O)[C@H]3O)ccc12`, the activity (max response) in assay [6] is -7.43%.

Take `CCCCCCCC/C=C/C(=O)O`: the activity (max response) in assay [6] was -1.5%.

As to `CN1C(=O)N[C@@H](Cc2c[nH]c3c(Cl)cccc23)C1=O`, the activity (max response) in assay [6] is -3.59%.

As for `CCOc1ccc2nc(S(N)(=O)=O)sc2c1`, the activity (max response) in assay [6] is -20.8%.

Consider `CCOC(=O)Nc1ccc2c(c1)N(C(=O)CCN1CCOCC1)c1ccccc1S2`, for which the activity (max response) in assay [6] was -13.5%.

On to `CCc1nn(CCCN2CCN(c3cccc(Cl)c3)CC2)c(=O)n1CCOc1ccccc1`, for which the Potency in assay [6] was 14.6 µM (active).

With `COc1cc2c3c(n(CCCN4CCOCC4)c(=O)c2cc1OC)-c1cc2c(cc1C3=O)OCO2`, the Potency in assay [6] was 2.51 µM (active).

As to `CCCCCOc1ccc(C2SC(=O)NC2=O)cc1OCC` (stereo unspecified), the activity (max response) in assay [6] is -6.25%.

With `C=C1/C(=C/C=C2\CCCC3(C)[C@@H]([C@H](C)/C=C/C=C/C(O)(CC)CC)CC[C@@H]23)C[C@@H](O)C[C@@H]1O` (stereo partly specified), the activity (max response) in assay [6] was -11%.

On to `Cc1nc2c([nH]1)c(=O)n(C)c(=O)n2Cc1ccco1`, for which the activity (max response) in assay [6] was -2.81%.

In the case of `CC(C)c1c(-c2ccccc2)nc2c(C#N)c[nH]n2c1=O`, the activity (max response) in assay [6] was -8.31%.

With `CC(=O)OCC(=O)[C@@]1(O)[C@H](C)C[C@H]2[C@@H]3CCC4=CC(=O)C=C[C@]4(C)[C@@]3(F)[C@@H](O)C[C@@]21C`, in assay [6], the activity (max response) is 2.72%.

On to `NC(=O)C(=O)N/N=C/c1ccc([N+](=O)[O-])o1`, for which the activity (max response) in assay [6] is -15.1%.

Regarding `CCC(C(=O)OCCN1CCOC(c2ccccc2)C1C)c1ccccc1` (stereo unspecified), the activity (max response) in assay [6] is 3.6%.

In the case of `O=C1C(CCS(=O)c2ccccc2)C(=O)N(c2ccccc2)N1c1ccccc1` (stereo unspecified), the activity (max response) in assay [6] is 7.53%.

Regarding `Nc1cc(COc2c(Cl)cc(C[C@H](N)C(=O)O)cc2Cl)c2oc(-c3ccccc3)nc2c1`, in assay [6], the activity (max response) was 4.08%.

With `CCCCOCCOCCOCc1cc2c(cc1CCC)OCO2`, in assay [6], the activity (max response) is 0.496% and -9.13%.

For `C[C@H](NC(=O)[C@H]1NCC[C@@H]1O)c1ccc(-c2noc(CCC3CCCC3)n2)cc1`, the activity (max response) in assay [6] was -20.3%.

In the case of `CC1=C2[N-][C@H]([C@H](CC(N)=O)[C@@]2(C)CCC(=O)NC[C@@H](C)OP(=O)([O-])O[C@H]2[C@@H](O)[C@@H](n3cnc4cc(C)c(C)cc43)O[C@@H]2CO)[C@]2(C)N=C(C(C)=C3N=C(C=C4N=C1[C@@H](CCC(N)=O)C4(C)C)[C@@H](CCC(N)=O)[C@]3(C)CC(N)=O)[C@@H](CCC(N)=O)[C@]2(C)CC(N)=O.O.[Co+2]`, the activity (max response) in assay [6] is -17.2%.

In the case of `CC(C)(C)C[C@H]1N[C@@H](C(=O)NC2CCC(O)CC2)[C@H](c2cccc(Cl)c2F)[C@@]12C(=O)Nc1cc(Cl)ccc12` (stereo partly specified), the Potency in assay [6] is 25.1 µM (active).

As to `Cc1ccc(C(=O)Oc2ccc(C(O)CNC(C)(C)C)cc2OC(=O)c2ccc(C)cc2)cc1` (stereo unspecified), the activity (max response) in assay [6] is -16%.

As to `CCCCC(=O)OCC(=O)[C@H]1[C@H](C)C[C@H]2[C@@H]3C[C@H](F)C4=CC(=O)C=C[C@]4(C)[C@@]3(F)[C@@H](O)C[C@@]21C`, the activity (max response) in assay [6] is 5.4%.

Regarding `CNCCCN1c2ccccc2CCc2ccccc21`, the Potency in assay [6] was 20.6 µM (active).

Consider `O=c1c(-n2ccnn2)c[nH]n1-c1cc(N2CCOCC2)ncn1`, for which the activity (max response) in assay [6] was -5.69%.

As to `Cn1ncc(Cl)c1-c1cc(C(=O)N[C@H](CN)Cc2cccc(F)c2)sc1Cl`, in assay [6], the activity (max response) is -8.31%.

As for `CCc1c(C)[nH]c2c1C(=O)C(CN1CCOCC1)CC2` (stereo unspecified), in assay [6], the activity (max response) was 7.75%.

With `O=[N+]([O-])c1ccc(/C=N\O)o1`, in assay [6], the activity (max response) is -5.61%.

Take `O=C(CCCCCCCCC#CI)Oc1ccccc1`: the activity (max response) in assay [6] was -0.224%. Further, in assay [5], the Potency was 13 µM (active).

Take `CCN(CC)CCNC(=O)c1c(C)[nH]c(/C=C2\C(=O)Nc3ccc(F)cc32)c1C`: the Potency was 18.4 µM (active) in assay [6]; 13 µM (active) and 15.8 µM (active) in assay [5].

Consider `CC(C)(Oc1ccc(Cl)cc1)C(=O)OCCCOC(=O)C(C)(C)Oc1ccc(Cl)cc1`, for which, in assay [6], the activity (max response) is 0.371%. In assay [5], the Potency entry is “inactive”.
